# Shown are actives, neighbours in structure and some others; about 2.5% of the full set was active somewhere.
# Mito fusion act: inhibitors of mitochondrial division or activators of mitochondrial fusion | 0.23% of 320,000 active | Potency, µM (doses to about 46.1 µM), for the others: at the top dose growth rescue (activation), hits mostly activators | S. cerevisiae fusion-defective mutant growth rescue, CellTiterGlo 48 h | AID 485298; note: potency is the fitted concentration of half-maximal effect; % of control where 0% means no effect; nearly all actives have a fitted effect of over 45% in size
#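 Temperature-sensitive fusion-defective S. cerevisiae (e.g. fzo1-1, mgm1-5) were grown with compound in YPEG medium (3% ethanol, 3% glycerol) for 48 hours at 37C. Growth rescue was measured as viability by CellTiterGlo luminescence after 10 minutes at ambient.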
# aSyn yeast inh: inhibitors of alpha-synuclein toxicity in yeast; Yeast expressing alpha-synuclein, growth rescue, BacTiter-Glo, 24 h; Potency, µM (top dose mostly 46.1 µM), inactives show at the highest dose growth rescue (activation), usual class: activators; 0.14% of 370,000 active; note: potency is the fitted concentration of half-maximal effect; % of control where 0% means no effect; nearly all actives have a fitted effect of over 65% in size
#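 Readout is rescue of growth in alpha-synuclein-expressing yeast, so inhibitors of toxicity appear as activators. Growth after 24 hr at 30 deg C in galactose medium is quantified by luminescence.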
# CCT modulator: cytosolic chaperonin activity modulation; purified chaperonin ATPase assay, HTRF ADP detection, 30 min; activity change, % (test concentration not listed), hits read low; 0.3% of 360,000 active; AID 651819; in the data active = activity change below about -30%; note: % is set by controls: 0 for no effect and ±100 for the full control effect
#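 Nucleotide hydrolysis assay: TRiC at 20–40 nM final (set by batch activity) with 10 uM ATP, 30 min at 37 °C, in presence of 76 uM compound. Detection by competitive ADP HTRF, 30 min ambient.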
# Apoferritin bind: binds horse apoferritin like a general anesthetic | P02791 | apoferritin/1-aminoanthracene competitive binding, fluorescence | Potency, µM (titrated, usually from 77.5 µM), for the others: at the top dose activity change, negative = displacement, hits mostly inhibitors | 0.074% of 350,000 active | AID 485281; note: potency is the fitted concentration of half-maximal effect; % is set by controls: 0 for no effect and ±100 for the full control effect; nearly all actives have a fitted effect of over 20% in size
# Target sequence (P02791 2-175 limits assumed): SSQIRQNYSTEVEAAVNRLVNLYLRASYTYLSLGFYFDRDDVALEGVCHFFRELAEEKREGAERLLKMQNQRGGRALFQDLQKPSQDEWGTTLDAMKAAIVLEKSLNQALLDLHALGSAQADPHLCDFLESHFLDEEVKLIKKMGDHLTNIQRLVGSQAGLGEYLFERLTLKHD
#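 In PBS, apoferritin at 10 uM is loaded with 1-AMA from a 50% saturated solution. After 10 min of compound exposure at ambient temperature, reduced 535 nm fluorescence indicates probe displacement.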
# TDP43 rescue: rescues yeast growth from TDP-43 toxicity; TDP-43 expressing yeast growth rescue, BacTiter-Glo, 24 h; AID 652104; Potency, µM (doses to about 46.1 µM), for inactives: at the top dose growth rescue (activation), actives largely listed as activators; 1.8% of 410,000 active; note: potency is the fitted concentration of half-maximal effect; % of control where 0% means no effect; nearly all actives have a fitted effect of over 50% in size
#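 Luminescence from BacTiter-Glo reports growth of TDP-43-expressing yeast after 24 hr at 30 deg C with compound. Cells were raffinose-pregrown to mid-log, then seeded in galactose medium at OD600=0.02.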
# Akt phos inh: inhibitors of Akt phosphorylation. Neuro2A IGF-stimulated pAkt S473 HTRF, 20 min; hits give low values. activity change, % for hits at 50 µM. 0.32% of 360,000 active; in the data active = activity change below about -80%; inconclusive = mostly about -51% to -80%; note: % is set by controls: 0 for no effect and ±100 for the full control effect
#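 Single-point screen (50 µM final compound) in Neuro2A cells stimulated 20 min with 6 nM IGF at 37 deg C. After lysis, Ser473-phosphorylated Akt read by HTRF (ex 330 nm, em 615/665 nm) as the 665/615 ratio.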
# Active calls of the source: *; i = inactive; ? = inconclusive; . = not tested or not shown; ! = a repeat was not active; [ ] = remark or other dose. Unless noted, calls come from the whole dose curve; as a rule, active = well fitted curve in the direction sought with a large enough effect; inconclusive = small, poorly fitted or top-dose-only effect, or another doubt; inactive = no such curve, though single readings can be large; an effect the other way counts as inactive or inconclusive.
SMILES,Mito fusion act,aSyn yeast inh,CCT modulator,Apoferritin bind,TDP43 rescue,Akt phos inh
COc1ccc(OCCCC(=O)Nc2cc([N+](=O)[O-])ccc2C)cc1,1.0%,-4.1%,-43.9*,-18.6%,13.6%,i
Cc1cc(F)ccc1S(=O)(=O)Nc1ncnc2sc3c(c12)CCC3,?,9.4%,-3.4,-6.9%,20µM*,i
COc1ccc(CSCCNC(=S)Nc2ccccc2)cc1Cl,-12.3%,3.5%,0.0,-11.6%,20µM*,i
O=[N+]([O-])c1ccc(Nc2ccc(F)cc2)nc1,3.0%,-16.6%,-0.5,-12.6%,21.9%,i
N/C(=N\OC(=O)CCC1CCCCC1)c1cccc([N+](=O)[O-])c1,-6.1%,-11.3%,-3.1,?,2.6%,i
C[N+](C)(CCCOc1ccccc1)c1ccccc1,.,.,.,2.3%[29.3 µM],.,.
CC(=O)Nc1ccc(Nc2ncnc3c2c(-c2ccccc2)cn3-c2ccc(C)c(Cl)c2)cc1,.,.,.,?,15.8µM*,.
COc1ccc(Cl)cc1NC(=O)CCn1nc(C)cc1C,.,.,.,-8.1%,28.1%,.
S=c1nc[nH]c2n[nH]nc12,.,0.3%,.,.,.,.
N#CCc1nc(-c2cc3ccccc3oc2=O)cs1,13.8%,-6.4%,-32.0*,-13.5%,-11.5%[0.397 µM],i
Nc1cc(N)[nH]c(=S)n1,.,-1.8%,.,.,.,.
COc1ccc(NC(=O)c2cc3c(=O)n(C)c4ccccc4c3n2C)cc1Cl,-0.7%,0.7%,-4.2,-7.4%,-6.5%,i
CC(=O)c1cccc(-c2ccnc3c2CC(C(=O)Nc2ccc(C(C)C)cc2)O3)c1 (centres undefined),.,11.3%,-0.6,.,20µM*,i
CCOc1ccc(CCNC(=O)C2CCC(=O)N2CCc2ccccc2)cc1OCC (centres undefined),-0.4%,-0.2%,-4.5,-0.4%,-12.0%,-82.0%*
O=C(CSc1n[nH]c(-c2ccccc2)n1)c1ccccc1,13.4%,-14.5%,0.2,-21.1%,23.7%,i
COc1ccc(CN(C(=O)/C=C/C(=O)c2ccc(OC)cc2O)C(C(=O)NC2CCCCC2)c2ccncc2)cc1 (centres undefined),?,35.5µM*,0.7,-20.1%,28.3%,i
O=C(CSc1nc2ccc(Cl)cc2o1)NCc1ccc2c(c1)OCO2,16.6%,-2.1%,0.1,-20.0%,?,i
O=C(CCc1ccccc1)NCCCN1CCOCC1,-1.0%,0.3%,-31.4*,-10.6%,4.4%,i
COc1ccc(OC)c(-c2nnc(-c3ccc(C)o3)o2)c1,3.2%,1.8%,-1.6,-7.8%,12.6µM*,i
C=CCNC(=S)NNc1nc(N2CCCC2)nc(N2CCCC2)n1,-18.5%,-5.3%,-53.9*,-11.7%,-6.9%,i
O=C(/C=C/c1cccc(F)c1)N1CCc2ccccc21,5.0%,0.8%,-1.5,1.4%,13.6%,i
CC[C@H](C)[C@H](NC(=O)CNC(=O)[C@@H](NC(=O)[C@@H](NC(=O)[C@H](Cc1ccc(O)cc1)NC(=O)[C@H](CC(C)C)NC(=O)[C@H](C)NC(=O)[C@H](CCC(N)=O)NC(=O)CNC(=O)[C@@H]1CCCN1C(=O)CNC(=O)[C@H](Cc1ccccc1)NC(=O)[C@H](Cc1cnc[nH]1)NC(=O)[C@@H](NC(=O)CNC(=O)[C@H](CCCNC(=N)N)NC(=O)[C@H](CCCNC(=N)N)NC(=O)[C@@H](NC(=O)[C@H](CC(N)=O)NC(=O)[C@@H](N)CS)[C@@H](C)O)[C@@H](C)CC)[C@@H](C)O)[C@@H](C)O)C(=O)O,.,.,.,-1.6%,.,.
Cc1ccccc1NC(=O)c1ccc(N(Cc2ccccc2)S(C)(=O)=O)cc1,.,.,.,-1.3%,27.1%,.
CCCNC(=O)OC[C@H]1O[C@@H](CCO/N=C\[C@@H](NS(=O)(=O)c2ccc(C)cc2)[C@H](C)/C=C\CC(=O)OC)C=C[C@@H]1Oc1ccc(OC)cc1,.,.,.,-5.9%[15.3 µM],.,.
CC(C)COc1ccc(C(=O)N2CCCCC2CCN2CCCCC2)cc1 (centres undefined),.,.,.,-7.1%,23.1%,.
SMILES,Mito fusion act,aSyn yeast inh,CCT modulator,Apoferritin bind,TDP43 rescue,Akt phos inh
O=C(Nc1ccc(Cl)c(C(F)(F)F)c1)C1CCN(S(=O)(=O)c2cccc3nonc23)CC1,.,.,.,-16.9%,19.5%,.
O=C(NCCc1ccc(Cl)cc1)C1(c2ccccc2)CC1,-1.5%,15.6%,-0.3,-1.9%,14.1µM*,i
NC(N)=NC(N)=Nc1ccc2ccccc2c1,31.6µM*,3.1%,0.0,-7.2%,-0.7%,i
O=C1CSC(=S)N1c1cccc(O)c1,9.8%,?,-1.4,-8.1%,-4.7%,i
O=C(NCc1ccccc1)c1cccc2c(-c3cccnc3)coc12,.,0.3%,0.0,.,?,i
CCN(c1ccccc1)c1ccc2cc(S(=O)(=O)N3CCCC3)ccc2n1,.,.,.,46.5%,16.0%,.
C=CCS(=O)(=O)c1nc2ccccc2s1,-10.4%,-0.5%,2.2,-22.7%,22.4µM*,i
CCOC(=O)C(C(=O)OCC)N(C#N)c1nc(OC)nc(N(C)C)n1,?,8.9%,-4.1,-5.5%,-9.0%,-112.7%*
CCc1ccc(-c2ccc(C(=O)Oc3ccc(Br)cc3)cc2)nc1,.,.,.,-10.9%,?,.
OC(c1ccc(F)cc1)c1nc(-c2cccc(F)c2)cs1 (centres undefined),.,17.0%,-0.1,.,11.2µM*,i
Cc1cc(Nc2ccccc2)nc(-c2ccccc2O)n1,11.4%,-25.8%,-0.5,-11.6%,1.4%,i
CCOC(=O)c1cc(S(=O)(=O)N2CCN(c3cccc(C)c3C)CC2)[nH]n1,.,.,.,-6.9%,35.5µM*,.
O=[N+]([O-])c1ccc(Sc2nccn2Cc2ccccc2)c([N+](=O)[O-])c1,0.4%,-6.7%,-1.6,-13.1%,14.1µM*,i
Cn1c(=O)c2c(O)c(Cc3ccccc3)c(=O)[nH]c2n(C)c1=O,20µM*,-1.1%,0.0,-3.7%,11.0%,i
COc1cc(OC)c(/C=C/c2ccc3ccccc3[n+]2C)c(OC)c1,.,-20.3%,.,.,.,.
CN1CCN(C(=S)Nc2ccc(Cl)c(Cl)c2)CC1,-10.3%,2.1%,-3.0,0.0%,-6.7%,i
O=C(NCc1cccc(Cl)c1)c1ccc(-n2ccnc2)c2ccoc12,.,18.7%,-1.2,.,-2.5%,i
C=CCOC(=O)C1=C[C@H](c2ccc(Br)cc2)[C@@H](CCCO)[C@H](OCC)O1,6.6%,9.2%,0.2,-20.9%,22.4µM*,i
Cc1sc2nc(-c3ccc(Br)cc3)oc(=O)c2c1C,5.2%,0.1%,-37.9*,-4.4%,18.6%,i
O=S(=O)(NCc1ccccc1)c1ccc(NC(=S)NCc2ccco2)cc1,-2.2%,-7.4%,-2.7,8.91µM*,-7.3%,i
CN(CCNC(=O)c1cc2c(=O)n(C)c3ccccc3c2n1C)Cc1ccccc1,1.8%,?,0.4,-19.0%,-3.0%,i
O=C(NC(=S)Nc1ccc(S(=O)(=O)NC2CCCCC2)cc1)c1cccs1,4.0%,?,-1.9,-7.0%,22.4µM*,i
O=S(=O)(NCc1cccs1)c1ccc(Br)cc1,4.5%,1.3%,0.9,-23.5%,13.0%,i
CCOC(=O)N1CCC(NC(=O)c2ccc3c(c2)N(Cc2cc(C)ccc2C)C(=O)c2ccccc2S3(=O)=O)CC1,.,.,.,?,27.5%,.

# Source: PubChem (National Center for Advancing Translational Sciences (NCATS))
